{"source": "ChEMBL document CHEMBL4513146", "about": "“CO-ADD screening of Karazin Kharkiv National University (Ukraine) compounds”", "note": "Entries with a potency or affinity are not part of this list."}
{"test_system": "Cryptococcus neoformans", "conditions": "Concentration 32 ug.mL-1; ASSAY_TEST Inhibition of Fungal Growth; detection method Resazurin; Absorption (OD600-OD570); plate type 384well; NBS; CORNING #3640", "units": {"Inhibition": "%"}}
{"smiles": "COc1cccc(NC(=O)Cn2nc3ccc(-c4ccc(C)c(C)c4)nn3c2=O)c1", "Inhibition": -10.05}
{"smiles": "O=c1n(Cc2ccc3c(c2)OCO3)nc2c(S(=O)(=O)N3CCCCC3)cccn12", "Inhibition": -6.79}
{"smiles": "COc1ccc(NC(=O)Cn2nc3c(SCc4ccc(Cl)cc4)nccn3c2=O)cc1OC", "Inhibition": -20.96}
{"smiles": "O=c1c2sccc2n2c(=S)[nH]nc2n1CC1CCCO1", "note": "(stereo not given)", "Inhibition": -5.63}
{"smiles": "COc1ccc(NC(=O)Cn2nc3ccc(-c4ccccc4)nn3c2=O)cc1", "Inhibition": -8.43}
{"smiles": "Cc1ccc(Cn2nc3c(=O)n(-c4ccc(C)c(C)c4)ccn3c2=O)cc1", "Inhibition": -17.46}
{"smiles": "O=C(CCc1nnc2c(N3CCCCC3)nc3ccccc3n12)NCc1ccc(Cl)cc1", "Inhibition": -23.16}
{"smiles": "O=C(NCc1ccccc1)c1ccc2nn(CC(=O)N3CCN(c4ccccc4F)CC3)c(=O)n2c1", "Inhibition": -15.87}
{"smiles": "O=C(Cn1nc2c(Oc3ccccc3)nccn2c1=O)Nc1ccccc1C(F)(F)F", "Inhibition": -8.9}
{"smiles": "COc1ccccc1-n1ccn2c(SCC(=O)Nc3ccc(C)c(F)c3)nnc2c1=O", "Inhibition": -5.32}
{"smiles": "CCOc1ccc(-n2ccn3c(SCC(=O)c4ccc(OC)c(OC)c4)nnc3c2=O)cc1", "Inhibition": -6.73}
{"smiles": "COc1cc(OC)c(NC(=O)Cn2nc3c(Sc4ccc(C)cc4C)nccn3c2=O)cc1Cl", "Inhibition": -14.9}
{"smiles": "CC1CC(C)CN(c2nccn3c(=O)n(CC(=O)Nc4cccc(C(F)(F)F)c4)nc23)C1", "note": "(stereo not given)", "Inhibition": -9.37}
{"smiles": "CCc1ccc(N(Cc2ccccc2F)S(=O)(=O)c2cccn3c(CC)nnc23)cc1", "Inhibition": -5.13}
{"smiles": "O=C(Cn1nc2c(N3CCOCC3)nccn2c1=O)NCc1ccccc1Cl", "Inhibition": -5.18}
{"smiles": "COc1ccccc1-n1ccn2c(SCc3ccc(C)cc3)nnc2c1=O", "Inhibition": -9.44}
{"smiles": "COc1ccc(-c2cc3c4nn(CC(=O)Nc5cc(OC)ccc5OC)c(=O)n4ccn3n2)cc1", "Inhibition": -25.14}
{"smiles": "Cc1ccc(Oc2nccn3c(=O)n(CC(=O)Nc4ccc5c(c4)OCO5)nc23)cc1", "Inhibition": -8.87}
{"smiles": "Cc1ccccc1Oc1nccn2c(=O)n(CC(=O)Nc3ccccc3C(F)(F)F)nc12", "Inhibition": -11.87}
{"smiles": "N#Cc1cccc(NC(=O)CSc2nnc3c4cc(-c5ccc(F)cc5)nn4ccn23)c1", "Inhibition": -30.63}
{"smiles": "Cc1ccccc1CSc1nnc2c(=O)n(-c3ccc(F)c(F)c3)ccn12", "Inhibition": -9.1}
{"smiles": "CCCCc1ccc(NC(=O)Cn2nc3c(N4CCN(c5ccccc5C)CC4)nccn3c2=O)cc1", "Inhibition": -6.75}
{"smiles": "CCc1nnc2c(SCC(=O)Nc3ccc(OC)c(Cl)c3)nc3ccccc3n12", "Inhibition": -21.55}
{"smiles": "COc1ccccc1-n1ccn2c(SCC(=O)c3ccc(C)cc3C)nnc2c1=O", "Inhibition": -10.37}
{"smiles": "O=C(CSc1nnc2c3cc(-c4ccccc4)nn3ccn12)NCc1ccccc1Cl", "Inhibition": -17.16}
{"smiles": "CCc1nnc2c(=O)n(CC(=O)Nc3ccc(C(C)C)cc3)c3ccccc3n12", "Inhibition": -28.42}
{"smiles": "Cc1nnc2ccc(S(=O)(=O)N(Cc3cccc(F)c3)c3cccc(F)c3)cn12", "Inhibition": -8.19}
{"smiles": "Cc1nnc2ccc(S(=O)(=O)N(Cc3ccccc3)c3ccc(Cl)cc3)cn12", "Inhibition": -6.05}
{"smiles": "CC(=O)c1ccc(NC(=O)Cn2nc3ccc(-c4ccc(C)c(C)c4)nn3c2=O)cc1", "Inhibition": -8.82}
{"smiles": "O=C(CSc1nnc2c(=O)n(-c3ccc(Br)cc3)ccn12)c1c[nH]c2ccccc12", "Inhibition": -16.54}
{"smiles": "O=c1c2sccc2n2c(=O)n(Cc3ccc(F)cc3)nc2n1CCc1ccccc1", "Inhibition": -5}
{"smiles": "Cc1ccc(Cn2c(=O)c3ccccc3n3c(=O)n(CC(=O)Nc4ccc5c(c4)OCCO5)nc23)cc1", "Inhibition": -21.97}
{"smiles": "O=C(Cn1nc2c(N3CCSCC3)nc3ccccc3n2c1=O)NCc1ccccc1", "Inhibition": -23.77}
{"smiles": "Cc1nnc2c(S(=O)(=O)N(Cc3cccc(F)c3)c3ccc(C(C)C)cc3)cccn12", "Inhibition": -6.4}
{"smiles": "O=C(Cn1nc2c3cc(-c4ccc(F)cc4)nn3ccn2c1=O)NCc1ccccc1Cl", "Inhibition": -27.16}
{"smiles": "O=C(Cn1nc2c(N3CCOCC3)nccn2c1=O)NCc1ccc(Cl)cc1", "Inhibition": -3.97}
{"smiles": "CCCCOc1ccc(-c2cc3c4nnc(SCC(=O)Nc5ccc(C)c(F)c5)n4ccn3n2)cc1", "Inhibition": -15.89}
{"smiles": "Cc1cc(C)c(NC(=O)Cn2c(=O)c3nnc(C(C)C)n3c3ccccc32)c(C)c1", "Inhibition": -5.77}
{"smiles": "CC(C)CCn1c(=O)c2ccccc2n2c(=O)n(CC#N)nc12", "Inhibition": -29.58}
{"smiles": "Cc1cccc(-c2nc(CSc3nc4ccccc4n4c(C(C)C)nnc34)c(C)o2)c1", "Inhibition": -24.07}
